# Marburg entry inh: Marburg virus entry inhibition | Marburg virus pseudotyped entry inhibition, cell reporter | Potency, µM (highest dose often 37.8 µM), inactives show top-dose activity change, negative = inhibition, most hits filed as inhibitors | 300,000 compounds, 1.8% hits | AID 540276; calls by dose curve; tested in HEK293 cells; further: potency means the concentration at half of the fitted maximal effect
# LASV entry inh: blocks Lassa virus binding to or entry into cells; Potency, µM (top dose mostly 37.9 µM), without a hit: at the highest dose activity change, negative = inhibition, actives largely listed as inhibitors; 300,000 compounds, 1.2% hits; AID 540256; Lassa virus pseudotype entry inhibition, cell reporter; calls by dose curve; tested in HEK293 cells; further: potency means the concentration at half of the fitted maximal effect; nearly all actives have a fitted effect of over 50% in size
# Vaccinia mCherry: inhibitors of vaccinia virus infection (mCherry reporter signal) | Vaccinia virus mCherry reporter infection, fluorescence | Potency, µM (series often up to 36.5 µM), without a hit: top-dose activity change, negative = inhibition, most hits filed as inhibitors | 310,000 compounds, 0.63% hits; calls by dose curve; tested in A549 cells; further: potency means the concentration at half of the fitted maximal effect; nearly all actives have a fitted effect of over 35% in size
# VACV Venus inh: vaccinia inhibition (Venus reporter). Vaccinia virus Venus reporter expression, fluorescence. Potency, µM (doses to about 36.5 µM), for inactives: top-dose activity change, negative = inhibition, most hits filed as inhibitors. 330,000 compounds, 0.46% hits; calls by dose curve; tested in A549 cells; further: potency means the concentration at half of the fitted maximal effect; nearly all actives have a fitted effect of over 30% in size
# HCMV inh: inhibitors of human cytomegalovirus; HFF cells, HCMV-luciferase reporter, 72 h; hits give low values; activity change, negative = inhibition, % at 57.5 µM; 410,000 compounds, 4.5% hits; in the data active means activity change below about -60%; inconclusive means no clear call, values can overlap the other calls; inactive means above about -39%
#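 Two compound doses tested in HFFs infected with HCMV-luciferase, MOI 1 PFU/cell, 72 h at 37C. Lysate luminescence read with OneGlo; data normalized against buffer-only and 10uM Salinomycin inhibitor controls.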
# FMDV antiviral: foot and mouth disease virus antiviral activity. Potency, µM (doses to about 57.9 µM), for the others: top-dose activity change, negative = inhibition, usual class: inhibitors. FMDV antiviral cell-based qHTS. 410,000 compounds, 1.2% hits; calls by dose curve; tested in HEK293T cells; further: read-out not given here; potency means the concentration at half of the fitted maximal effect; nearly all actives have a fitted effect of over 45% in size
# * hit, by the source's call; i = inactive; ? = inconclusive; / = not tested or not shown; ! = not active in a repeat; [ ] = dose if it differs, or a comment. Sampled rows, rich in hits. Any-hit rate of the full collection: about 6.5%. On the % scale 0 is the no-effect control and ±100 the full control effect.
SMILES,Marburg entry inh,LASV entry inh,Vaccinia mCherry,VACV Venus inh,HCMV inh,FMDV antiviral
O=C(NCc1nnc2n1CCN(Cc1cc3c(cc1Cl)OCO3)CC2)C1CCOC1 (centres undefined),/,/,-14%,-9%,/,-2%
Cc1cccc(NC(=O)c2ccc(N(Cc3ccccc3)S(C)(=O)=O)cc2)c1,/,?,-17%,2%,-66*,22µM*
COc1cc(-c2nc3cnccn3c2Nc2ccc(C(C)C)cc2)ccc1O,?,?,?,?,-92*!,40µM*
O=C(NCCc1ccccc1)c1ccc(CS(=O)Cc2cccc(Cl)c2)o1 (centres undefined),-6%[46.1 µM],2%[46.1 µM],-13%,-3%,4,-11%
COc1ccc(CN(C)C(=O)c2ccc(OCC(=O)Nc3cccc(C(F)(F)F)c3)c(OC)c2)c(OC)c1,?,?,-3%,?,-83*,?
COc1cc(-c2noc(-c3ccc(NCc4ccco4)c([N+](=O)[O-])c3)n2)cc(OC)c1OC,17%[46.1 µM],?,-10%,-5%,-1,-20%
CCc1ccc(-c2nc3c(=O)n(C)c(=O)nc-3n(CC)n2)cc1,/,/,5.6µM*,11µM*,/,/
COc1ccc(NC(=O)c2cc(Br)ccc2Cl)c([N+](=O)[O-])c1,-10%[46.1 µM],-13%,-4%,-11%,-63*,-11%
CCOc1ccc(NC(=O)c2cc(SC)ccc2Cl)cc1,?,0%,-27%,-27%,?,-18%
COc1cc2c(cc1[N+](=O)[O-])-c1ccc([N+](=O)[O-])cc1C2=NNC(N)=S,/,/,i,-20%,/,0%
CCN(CC)CCN(C(=O)CCS(=O)(=O)c1ccccc1)c1nc2c(C)cc(C)cc2s1,?,?,14µM*,?,?,-4%
O=C(CSc1nc2ccccc2c(=O)[nH]1)Nc1ccc(C(=O)O)cc1,6%[46.1 µM],0%,-4%,-8%,-9,1%
O=C(Cn1c(SCc2cccc(F)c2)nc2cccnc21)Nc1ccc(F)c(Cl)c1,/,0%[46.1 µM],-19%,-23%,-73*,-17%
O=C(Nc1nc2cc3c(cc2s1)OCO3)C1=COCCO1,0.65µM*,?,?,-26%,-71*,-83%
Cc1cccc(N(C)C(=O)CCS(=O)(=O)c2cccc3nonc23)c1,4%,10%,-13%,-11%,-66*,-6%
CCCN1CCCC(c2cccc(S(C)(=O)=O)c2)C1 (centres undefined),/,/,/,/,/,-20%
CC(C)(C)c1nn2cnnc2n(/N=C/c2cccc3ccccc23)c1=O,15%,0%,-8%,?,-25,28µM*
N#CC1=C(Nc2ccccc2Cl)SC(c2ccccc2O)NC1=O (centres undefined),/,/,i,-8%,?,26%
CN(C)c1cc[n+](CC(=O)c2ccc(Br)cc2)cc1,-22%[46.1 µM],?,i,-7%,-74*,?
COc1ccc(N(CC(=O)NCCSc2ccccn2)S(C)(=O)=O)cc1,9%,-10%,/,/,10,-1%
CC1CCc2sc(C(=O)NCc3ccc(F)cc3)cc2C1 (centres undefined),-6%,5%,/,/,-4,38%
Cc1cccc(Cn2nc(C(C)(C)C)cc2C(=O)Nc2ccc(F)cc2)c1,?,?,-22%[7.34 µM],11%[7.34 µM],-93*,?
O=C(Nc1cccnc1Cl)c1cc2c(s1)-c1ccccc1OC2,/,/,/,/,-33,15%
CCOC(=O)c1c(NC(=O)CSc2cn(CCNC(=O)c3ccccc3OC)c3ccccc23)sc2c1CCCC2,?,-2%[46.1 µM],-13%,-5%,-22,-28%
CSCCC(NC(=O)c1ccccc1Br)C(=O)NCC1CCCCC1 (centres undefined),13%[46.1 µM],-2%[46.1 µM],-21%,-18%,-27,11%
SMILES,Marburg entry inh,LASV entry inh,Vaccinia mCherry,VACV Venus inh,HCMV inh,FMDV antiviral
Cc1ccccc1S(=O)(=O)N(C)C[C@@H]1OCc2cn(nn2)CCCC(=O)N([C@@H](C)CO)C[C@H]1C,/,/,/,/,5,/
Cc1c(C(=O)OCCOc2ccccc2)[nH]c2c1C(=O)CCC2,?,7.9µM*,-15%,-25%,-79*,-63%
CC1(Cc2cc(Cl)ccc2C(F)(F)F)C(=O)Nc2ccc(-c3ccc(F)c(Cl)c3)cc21 (centres undefined),/,/,i,-30%,-63*,0%
COc1cc2[nH]c(=O)n(CCCCCC(=O)N3CCN(c4cccc(C(F)(F)F)c4)CC3)c(=O)c2cc1OC,?,?,?,?,-70*,22µM*
CCN(CC)S(=O)(=O)c1ccc(-c2nnc(SCC(C)=O)o2)cc1,4%,-2%,/,/,-4,0%
Cc1ccc(-c2nn(CC(=O)NCc3cc(-c4nn(C)c(=O)c5ccccc45)ccc3C)c(=O)c3ccccc23)cc1,3.2µM*!,?,?,?,-95*,16µM*
CCCCC(=O)N1C(C)CCC1C (centres undefined),/,/,?,-13%,-24,-6%
CCN1CCN(C(=O)c2ccc(COc3cccc(Cl)c3)o2)CC1,-3%[46.1 µM],?,-12%,-8%,-69*,-18%
